The results in this text go back to PubChem BioAssay AID1347043 (National Center for Advancing Translational Sciences (NCATS), 2019).

Hit rate of the full screen: of about 76,000 compounds, about 1,900 (2.5%) were called active. Inconclusive results (about 5%) are left out. Calls come from the whole dose curve; as a rule, active = well fitted inhibition curve with a large enough effect; inconclusive = small, poorly fitted or top-dose-only effect; inactive = flat fitted curve, though single readings scatter. What follows is part of a selection rich in actives, with near analogues and random picks from the rest. Where a call stands in place of a potency, no number is given.

Chain of Luciferin 4-monooxygenase (Photinus pyralis) (P08659 whole entry, looked up): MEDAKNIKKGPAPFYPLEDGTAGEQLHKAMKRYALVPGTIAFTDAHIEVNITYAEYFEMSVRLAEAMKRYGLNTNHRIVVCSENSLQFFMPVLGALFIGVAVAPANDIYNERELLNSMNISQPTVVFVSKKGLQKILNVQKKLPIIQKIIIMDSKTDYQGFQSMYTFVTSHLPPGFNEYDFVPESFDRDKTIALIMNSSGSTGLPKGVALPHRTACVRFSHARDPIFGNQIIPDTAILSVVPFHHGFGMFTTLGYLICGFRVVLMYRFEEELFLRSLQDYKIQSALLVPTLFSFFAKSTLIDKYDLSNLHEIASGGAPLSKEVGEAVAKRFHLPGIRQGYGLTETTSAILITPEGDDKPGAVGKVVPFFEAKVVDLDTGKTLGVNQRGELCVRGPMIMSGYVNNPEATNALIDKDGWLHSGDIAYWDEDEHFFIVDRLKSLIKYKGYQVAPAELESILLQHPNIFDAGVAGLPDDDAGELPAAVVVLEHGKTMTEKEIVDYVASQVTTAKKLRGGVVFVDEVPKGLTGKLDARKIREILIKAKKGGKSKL

In the experiment the target is Luciferin 4-monooxygenase (Photinus pyralis) (UniProt P08659). Briefly: Firefly luciferase inhibition profiling of diverse chemical library using quantitative high-throughput screening. Note: nearly all actives have a fitted effect of over 65% in size. The note with it: purified P. pyralis luciferase, luminescence, biochemical; series mostly up to 115 µM. From the text:
Firefly (Photinus pyralis) luciferase is one of the most commonly used transcriptional reporters for a number of reasons. It is considered one of the more dynamically responsive reporters - that is, responsive to changes in reporter transcription - as it requires no post-translational modifications and is enzymatically active directly after protein synthesis (Wood, 1998). Additionally, the half-life of the luciferase protein is short relative to other reporter-gene products (Wood, 1995). Whereas reporters with long half-lives potentially allow for increased signal due to accumulation of reporter-gene product, once accumulated in the cell, dynamic changes in reporter-gene expression may be difficult to detect(Fan and Wood, 2007; Almond et al., 2004). It has been shown that wild-type P. pyralis luciferase has a half-life of approximately four hours in mammalian cells (Thompson et al., 1991). Firefly luciferase reporter-gene assays are also generally considered one of the most sensitive assay types (Wood, 1995; Wood, 1998). Although light produced in a bioluminescence reaction is of lower intensity than that produced during fluorescence emission, this is offset by little to no background light inherent to luminescent assays. Thus the luciferase reporter can be expressed at much lower levels than fluorescent proteins while still providing robust signal. However, it was initially observed, in 1991, by Thompson et al., that compounds that resemble the substrates of firefly luciferase (FLuc) can act as competitive inhibitors of the enzyme, and that these compounds, upon interaction with luciferase in the cell, can actually stabilize the protein and increase its half-life. Accumulated intracellular FLuc protein can be measured as an increase in luminescence signal, upon addition of detection reagents (which contain high concentrations of FLuc substrates) commonly used in high-throughput screening. In cell-based reporter gene assays that use FLuc as the reporter gene to quantitate the potential influence of a given compound against the target biology, this apparent increase in luminescence can mistakenly be interpreted as identification of a compound that is active against the target of interest. FLuc inhibitory compounds that stabilize the FLuc protein will give an identical read-out, making it difficult to distinguish compounds that are active against the target from those active against FLuc. In summary, the results generated here constitutes a valuable resource for the scientific community and provides insight on identifying compounds with inhibitory activity for the commonly-used reporter, firefly luciferase. References: -Almond, B., Zdanovsky, A., Zdanovskaia, M., Ma, D., Stecha, P., Paguio, A., Garvin, D., and Wood, K. (2004). Introducing the Rapid Response Reporter Vectors. Promega Notes 87, 18-22. -Fan, F., and Wood, K.V. (2007). Bioluminescent assays for high-throughput screening. Assay Drug Dev Technol 5, 127-136. -Thompson, J.F., Hayes, L.S., and Lloyd, D.B. (1991). Modulation of firefly luciferase stability and impact on studies of gene regulation. Gene 103, 171-177. -Wood, K.V. (1998). The chemistry of bioluminescent reporter assays. Promega Notes 65, 14-20. -Wood, K.V. (1995). Marker proteins for gene expression. Curr Opin Biotechnol 6, 50-58.
Reagents: 50mM Tris acetate, pH 7.5; 10mM Mg acetate; 10uM D-luciferin (Sigma #L9504); 10uM ATP; 0.01% Tween-20; 0.05% BSA; 10nM P. pyralis luciferase (Sigma #L9506) Control compounds used were two known firefly luciferase inhibitors (compounds (2) and (5) in Auld et al., 2010), and DMSO. Assay Summary: Three microliters containing firefly luciferase substrates in buffer (final concentrations: 50mM Tris acetate, pH 7.5, 10mM Mg acetate, 0.01% Tween-20, 0.05% BSA, 10uM D-luciferin, and 10uM ATP) are dispensed into each well of a Greiner white, solid-bottom 1536-well format plate using a flying reagent dispenser (FRD). […]
In the case of `Cn1cccc1C(=O)N1CCCC(c2nc(-c3ccccc3)no2)CCNC(=O)CC1` (configuration not stated), the Potency entry was “inactive”.

As for `O=C(NCc1ccccc1)C1CCN(C(=O)c2ncn3c2COC(c2ccccc2)C3)CC1` (configuration not stated), the Potency was 3.16 µM (active).

As to `O=C(Nc1cccnc1)O[C@H]1COCCN(c2nc3ccccc3s2)C1`, the Potency entry is “inactive”.

For the compound `Cc1nn(-c2ccc(C(C)C)cc2)c(C)c1[C@@H]1C=C[C@@H](NC(=S)NCC(C)C)C1`, the Potency was 7.08 µM (active).

For the compound `CNC(=O)[C@@H]1CN(C(=O)c2n[nH]c3ccccc23)C[C@H]1c1n[nH]c(C)n1`, the Potency entry is “inactive”.

With `O=C(CC1CCCC1)N1CCC(c2nc(C3CCOCC3)no2)CC1`, the Potency result was “inactive”.

Regarding `COc1ccc(NC(=O)c2ccc(CN3C(=O)NC4(CCOCC4)C3=O)cc2)c(OC)c1`, the Potency result was “inactive”.

With `CC(C)CCN1C(=O)CC[C@]2(C(=O)N3CCN(CC(C)C)CC3)CCCC[C@@H]12`, the Potency entry was “inactive”.

For `COc1ccc(CN2CCC3(COc4ccccc4C(=O)N3)C2)cc1` (configuration not stated), the Potency result was “inactive”.

In the case of `COc1cccc(C(=O)N2CCC(C(NC(=O)c3ccccc3C)C(=O)NCC(C)C)CC2)c1` (configuration not stated), the Potency entry is “inactive”.

As to `CN1c2cc(C(=O)Nc3ccc(F)cc3)ccc2C(=O)N2CCCCC21` (configuration not stated), the Potency was 25.1 µM (active).

Regarding `CC(C)NC(=O)N1Cc2[nH]cnc2C[C@H]1c1nc(-c2ccc(Cl)cc2)no1`, the Potency entry was “inactive”.

In the case of `Cc1cccnc1NC(=O)C1c2ccccc2C(=O)N(C2CCCC2)C12CCCC2` (configuration not stated), the Potency result is “inactive”.

`O=C(O)[C@@H]1CN(C(=O)NC2CCCC2)C[C@H]1c1ccccn1`: the Potency entry is “inactive”.

As for `O=C(NCCc1ccccc1)c1ccc2c(c1)OCCN(CCC(F)(F)F)C2`, the Potency was 39.8 µM (active).

Take `Cc1nn(CCC#N)c(C)c1[C@@H]1C=C[C@@H](NS(=O)(=O)c2ccccc2)C1`: the Potency result was “inactive”.

`Cc1cccc(C(=O)N2C[C@@H](F)C[C@H]2C(=O)N2CCCCC2)c1`: the Potency entry was “inactive”.

For `Cc1ccc(NC(=O)Nc2ccc(C)n(CC(=O)NCCN3CCCC3)c2=O)cc1`, the Potency was 14.1 µM (active).

Turning to `Cc1ccc(C(=O)N2CCC(c3nn(-c4ccccc4)c(=O)[nH]3)CC2)cc1`, the Potency entry was “inactive”.

With `COc1ccccc1C(=O)NCc1ccnc2[nH]ccc12`, the Potency entry was “inactive”.

With `Cc1cc(C(=O)N2CC[C@H](NC(=O)c3cnccn3)C[C@H]2C(=O)N[C@H](Cc2ccccc2)C(N)=O)n(C)n1`, the Potency result was “inactive”.

Take `CN1c2cc(C(=O)Nc3ccccc3)ccc2C(=O)N2CCCCCC21` (configuration not stated): the Potency is 6.31 µM (active).

For the compound `COCCNC(=O)[C@H]1C[C@H](Oc2cccnc2)CN1S(=O)(=O)c1cn(C)cn1`, the Potency entry is “inactive”.

With `COCCNC(=O)CCc1c(C)nn(-c2ccccc2)c1Oc1ccccc1F`, the Potency result is “inactive”.

With `Cc1ccc(-c2ccc3nnc(CNC(=O)c4ccccn4)n3n2)cc1`, the Potency result is “inactive”.

As to `COc1ccc(C(=O)NCC(=O)N2CCCCCCNC(=O)CC2c2ccccc2)cn1` (configuration not stated), the Potency result was “inactive”.

`Cc1cc(CN(C)C(=O)c2cc(COc3ccc(F)cc3F)on2)n[nH]1`: the Potency entry is “inactive”.

On to `Cc1ccc(NC(=O)Cn2cccc2-c2nc(-c3ccc4c(c3)OCO4)no2)cc1Cl`, for which the Potency result is “inactive”.

On to `COCCOCC(=O)N1CCCC(c2nc(-c3ccccc3)no2)CCNC(=O)CC1` (configuration not stated), for which the Potency entry is “inactive”.

With `COc1ccc(CCNC(=O)c2noc(-c3ccc(C)cc3)n2)cc1OC`, the Potency entry was “inactive”.

As for `COc1ccc(NC(=O)CCC2CCN(S(=O)(=O)c3ccc(C)cc3)CC2)cc1F`, the Potency result was “inactive”.

For `CC(C)Cn1cncc1CNC(=O)c1ccc2nc(-c3ccc(F)cc3)cn2c1`, the Potency is 35.5 µM (active).

For the compound `COc1ccc(-c2cc(N3CCC(NC(=O)c4ccc(N(C)C)cc4)C3)n[nH]2)cc1` (configuration not stated), the Potency entry was “inactive”.

With `CC[C@H]1CN(C(=O)c2ccc(F)cc2)CC[C@H]1CC(=O)Nc1ccccc1`, the Potency entry is “inactive”.

With `CCNC(=O)N1CCCC1c1noc(CCC(=O)NCC2CC2)n1` (configuration not stated), the Potency result is “inactive”.

As to `O=C(NC1CCN(c2cc(-c3ccc(F)cc3)[nH]n2)C1)c1cc2ccccc2[nH]1` (configuration not stated), the Potency was 6.31 µM (active).

`O=C(NCC1CN(Cc2ccccc2)CC12CN(c1ccccc1)C2)Nc1ccccc1` (configuration not stated): the Potency result is “inactive”.

For the compound `COc1ccc(C2Cn3nnc(C(=O)N4CCC(C(=O)NCC5CCCCC5)CC4)c3CO2)cc1` (configuration not stated), the Potency result was “inactive”.

Take `COc1cc(Cl)ccc1C(=O)N1CCC[C@H]1c1nc(-c2ccccc2)no1`: the Potency entry is “inactive”.

Take `CCn1nccc1C(=O)N1CCCC1c1cc(C)no1` (configuration not stated): the Potency result was “inactive”.

Turning to `Cc1cnc(CCNC(=O)c2ccco2)n1C1CCC1`, the Potency entry is “inactive”.

`O=C(NC1CCCN(c2cc(-c3ccc(Cl)cc3)[nH]n2)C1)c1ccccc1F` (configuration not stated): the Potency entry was “inactive”.

As to `Cc1cccc(-c2cc(C3CCN(S(=O)(=O)c4cccc(C#N)c4)CC3)[nH]n2)c1`, the Potency result was “inactive”.

Take `Cn1cc(CC(=O)N2CCCc3ncc(C(N)=O)cc32)c2ccccc21`: the Potency entry was “inactive”.

Regarding `CCOc1ccc(NC(=O)c2ccc3c(c2)N(C)C2CCCN2C3=O)cc1` (configuration not stated), the Potency was 44.7 µM (active).

Consider `O=C1c2cnc(-c3ccc(O)c(F)c3)nc2OCCN1Cc1ccccc1`, for which the Potency was 22.4 µM (active).

Take `CC(=O)Nc1cccc(-c2nnc3n2CCCC3)c1`: the Potency entry was “inactive”.
